In all, about 33,000 sequences were measured (“e-score”: median about -0.038, highest 2% from about 0.33 on). For the sample, the highest values were picked, then their nearest neighbours and some sequences at random.

For this test, the target named is T1, GST-Rok-C97-191 (Bacillus subtilis subsp. subtilis str. …, UniProt O34857 97-191).
T1 sequence: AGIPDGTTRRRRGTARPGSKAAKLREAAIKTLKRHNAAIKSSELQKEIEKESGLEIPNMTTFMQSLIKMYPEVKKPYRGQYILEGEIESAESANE
In words: protein binding microarray; Rok is a gene silencer of Bacillus subtilis; high values mean tight binding. Conditions: protein: recombinant; tags: GST (pTH5325, pDEST15-Magic modified); dsDNA, one strand shown. The procedure, abridged: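 Each has a 25-mer constant primer and a 35-mer variable part from a de Bruijn sequence of order 10, covering every non-palindromic 8-mer at least 32 times (palindromic 16). Preference for each 8-mer is given as a rank-based, unitless enrichment score (E-score). Its range runs from 0.5 (most favored) to −0.5 (most disfavored).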
Consider CTAACTCC, for which the binding signal was -0.00723 E-score. On to ATTAACTA, for which the binding signal was 0.367 E-score. To AAATCTAC belongs 0.441 E-score; to ATTACCAA, 0.333 E-score; to GTGTACAA, 0.213 E-score. The same measure for TGGCGAAA: 0.0439 E-score; for TACTAGCA: 0.256 E-score; for ATAGATAG: 0.267 E-score. CTATTACA: the binding signal came to 0.35 E-score. The same measure for AGCCTTAT: -0.11 E-score; for TTAGCTAA: 0.263 E-score. The same measure for AGTTCTAC: 0.386 E-score. To AGCTTCTG belongs -0.0648 E-score; to GAACGGGA, -0.108 E-score; to CCTATATC, 0.0424 E-score. As to GTAATCTA, the binding signal was 0.313 E-score. Take TATATTGA: the binding signal is 0.288 E-score. To AAACTAAG belongs 0.251 E-score; to CTAGTATC, 0.111 E-score.

As for AGTATAAA, the binding signal worked out at 0.289 E-score.

Take GTATCGTA: the binding signal stood at 0.268 E-score. The same measure for ACATCTAG: 0.323 E-score; for AAAAACTC: 0.113 E-score. To CCGCAAGA belongs -0.109 E-score; to ATAATTTA, 0.354 E-score. In the case of TAGTGGGA, the binding signal was 0.119 E-score. To CTCCTTGA belongs -0.109 E-score; to ACCTAACT, 0.128 E-score; to AAATTTAC, 0.38 E-score.

TAGCACTA: the binding signal was determined as 0.191 E-score. To CTGCGTAC belongs -0.112 E-score; to CAGTAGTC, -0.151 E-score.

For the sequence ATTATCTC, the binding signal was determined as 0.0108 E-score. To ACTAGTAA belongs 0.423 E-score.

With GAATAGCC, the binding signal is -0.126 E-score. ATCTAAAC: the binding signal was 0.0603 E-score. AGATGTAT: the binding signal is 0.264 E-score.

Take CAAAACAA: the binding signal amounted to -0.0275 E-score. For CTATACTA, the binding signal came to 0.301 E-score. As to CCTATTAC, the binding signal came out at 0.247 E-score. The same measure for ATCTACGG: 0.0258 E-score; for CTGCTACC: -0.0872 E-score. To TAAAAGGA belongs -0.0824 E-score. With AACATGTA, the binding signal came out at 0.237 E-score. To CATAGAAA belongs 0.105 E-score; to ATTATCTA, 0.385 E-score. For the sequence ATACATAA, the binding signal is 0.273 E-score. To GACAAATA belongs 0.111 E-score. The same measure for CAGTAGAA: 0.426 E-score. Turning to GCGTAGAC, the binding signal was -0.111 E-score. Regarding TATAGATA, the binding signal was found to be 0.368 E-score.

On to TAAATGTA, for which the binding signal was found to be 0.399 E-score. To CCAAACGG belongs -0.0693 E-score; to CTATCTAA, 0.282 E-score; to AGTAGCAA, 0.277 E-score. The same measure for GAGTGAAC: 0.0307 E-score; for CTCGCTCA: -0.0517 E-score; for TAACTAAA: 0.23 E-score.

As to AATTGCGG, the binding signal is 0.0377 E-score. With ATAATATC, the binding signal worked out at 0.209 E-score.

With TCGAGGCA, the binding signal came to 0.00484 E-score. To CTACCTAA belongs 0.174 E-score; to AACTAGTA, 0.47 E-score; to ATATACTA, 0.436 E-score.

With ATATTACA, the binding signal was 0.304 E-score. For the sequence CGGATACC, the binding signal was 0.0204 E-score. For the sequence CAGTATGC, the binding signal was -0.144 E-score.

On to AGAACTAA, for which the binding signal was 0.259 E-score. For CTACTAAA, the binding signal is 0.379 E-score. In the case of GTAGTTAA, the binding signal was 0.405 E-score. As to AACTACGG, the binding signal was found to be 0.19 E-score. Turning to AAATGTAA, the binding signal amounted to 0.349 E-score. As to ACTATCTA, the binding signal amounted to 0.364 E-score.

Turning to CAAAAGGG, the binding signal is -0.177 E-score.

On to AAATTATA, for which the binding signal was found to be 0.389 E-score. The same measure for CACAAGTG: -0.00102 E-score; for AGTCGATC: -0.00304 E-score; for CATAGTAA: 0.272 E-score. With ACGGTAGT, the binding signal was found to be 0.408 E-score.

For CGAATTAG, the binding signal came to 0.279 E-score.

On to CAGGGCTA, for which the binding signal came out at -0.0484 E-score. The same measure for GTAGATAC: 0.381 E-score; for ATGCCCGA: -0.167 E-score; for CATTATGA: 0.0691 E-score. To GATAGTAC belongs 0.184 E-score.

As to ACACTACA, the binding signal is 0.294 E-score. In the case of AAATGTAG, the binding signal worked out at 0.286 E-score.

Take AAGCGGAC: the binding signal was found to be -0.0303 E-score. To AGATAGAA belongs 0.308 E-score; to ATTTCTGG, 0.0299 E-score; to AATGTATA, 0.35 E-score. To TATATATA belongs 0.454 E-score; to CTATCGTA, 0.357 E-score. To GTAGTAAC belongs 0.307 E-score; to AAGTGTCG, 0.0859 E-score; to CGGCTAAC, 0.00729 E-score.

As to TATCTAGA, the binding signal stood at 0.159 E-score. The same measure for TATTTCCA: 0.228 E-score; for TAAAGATA: 0.27 E-score; for ACACTACT: 0.18 E-score. The same measure for AATACAGG: -0.0587 E-score; for CATTCCGA: -0.0936 E-score. To GAATGTAA belongs 0.173 E-score; to TACGGCCA, -0.0766 E-score. As for GATTCTAC, the binding signal amounted to 0.406 E-score. To AAAGTGAC belongs -0.0335 E-score; to GTTCAACA, 0.0437 E-score.

With GCGATGAA, the binding signal is -0.0177 E-score. To AATTACTG belongs 0.253 E-score. The same measure for AGATATCT: 0.355 E-score.

Consider CTAGATAC, for which the binding signal was 0.204 E-score. In the case of ATTAATTA, the binding signal came to 0.391 E-score. To AATATCTC belongs 0.28 E-score; to GTAATTTA, 0.353 E-score; to GACCTAGC, -0.0362 E-score. For CTCTTTCC, the binding signal was found to be -0.0674 E-score. The same measure for GCTCACTA: 0.0154 E-score.

Turning to GCATAACC, the binding signal stood at 0.0668 E-score. The same measure for ATGGTCAA: 0.137 E-score; for TGAGGTAA: 0.126 E-score; for GATTCTAA: 0.086 E-score. To ATAATACC belongs 0.197 E-score; to GAAAGTGC, -0.0315 E-score. The same measure for CGAATCAA: -0.196 E-score; for AGATATAT: 0.421 E-score. As for CATGCTCC, the binding signal was -0.102 E-score.

Turning to GCATACTA, the binding signal is 0.241 E-score. The same measure for GATAAAAA: 0.234 E-score. The same measure for AACGCAAA: -0.043 E-score; for AAACTCCG: 0.115 E-score; for CTATACCA: 0.201 E-score. To ACCAACAT belongs 0.157 E-score; to ACATAGTA, 0.298 E-score.

On to ACGTAAGT, for which the binding signal is -0.0408 E-score. The same measure for ACAAAGTA: 0.275 E-score. With TTATAAAA, the binding signal came out at 0.218 E-score. Regarding GTACCACA, the binding signal came to 0.0685 E-score. The same measure for ATAGTTAC: 0.254 E-score; for CTATAATC: 0.222 E-score. To ACTGTTGC belongs 0.119 E-score; to AGTATATA, 0.428 E-score; to GGTAAAAC, 0.121 E-score. The same measure for GTATACTA: 0.338 E-score. AGCTCGGG: the binding signal was -0.116 E-score.

For CGTAATTA, the binding signal is 0.318 E-score. Turning to ATTATTCA, the binding signal turned out to be 0.199 E-score. The same measure for GAAACTAC: 0.46 E-score; for TAGAAATA: 0.416 E-score; for AAAGCGAG: -0.169 E-score. The same measure for AGTAACTC: 0.0388 E-score; for TGGCAAAA: 0.122 E-score.

As to GTCACAAA, the binding signal stood at 0.0798 E-score.

Regarding CCTAGATA, the binding signal worked out at 0.0777 E-score. To TCAGCCGA belongs -0.0187 E-score; to AACGAGAG, -0.0985 E-score.

Consider CTTCTACA, for which the binding signal is 0.273 E-score. The same measure for TGCGGCAA: 0.0751 E-score; for GATTCTGC: 0.0425 E-score. The same measure for ATTCTACG: 0.179 E-score.

Regarding GATATGGA, the binding signal amounted to 0.0314 E-score. To TAAATGCA belongs 0.289 E-score; to GACCATAA, 0.0376 E-score; to TACTTATA, 0.331 E-score. To AATTTCAG belongs 0.153 E-score. To CGGTCGTA belongs 0.261 E-score; to TTGTACAA, 0.342 E-score.

With GTAGCTAA, the binding signal was 0.346 E-score. To AGTTTCTA belongs 0.389 E-score; to ACTATAGT, 0.411 E-score. Regarding CCTTATAA, the binding signal is 0.0808 E-score. The same measure for ATCTAGTG: 0.364 E-score; for ATTCTAGC: 0.249 E-score.

The values are drawn from article PMC6212790, “How bacterial xenogeneic silencer rok distinguishes foreign from self DNA in its resident genome”.
